Bioassay records from PubChem BioAssay.
MITF TRPM1 inh: inhibitors of MITF-driven TRPM1 promoter in melanoma cells; SK-MEL-5 TRPM1 promoter luciferase, 24 h; AID 488899; inhibition, % at 12.5 µM; 0.83% of 330,000 active;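 active means mean inhibition across replicates of 60% or more, whatever share of single replicates reaches that level; inconclusive means some that reach 60%, reason not given; inactive means mean inhibition across replicates below 60%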
LGR2 inh: blocks bursicon-induced cAMP signaling via Drosophila LGR2; inhibition, % at 9.99 µM; HEK293 LGR2, CRE-luciferase, bursicon-stimulated, 4 h; AID 720647; 0.35% of 380,000 active;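 active means drop in luminescence signal, shown as inhibition above about 50% in the replicate tests, limit read from the data, passing the limit was not always enough; inconclusive means probably only some replicates passing the limit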;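 further: agonist challenge used bursicon conditioned medium at about half maximal strength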
PGC1a acetyl inh: lowers PGC1a acetylation signal in U2OS cells. AID 651687. inhibition, % at 15.6 µM. 0.17% of 350,000 active. AlphaScreen anti-acetyl-lysine; with virally co-expressed GCN5 acetyltransferase;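 active means every replicate shows inhibition of at least 40%; inconclusive means mean inhibition at least 40% but some replicate below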;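 further: 0% = neutral control wells and 100% = positive control wells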
EBV LMP1 NFkB: reduces LMP1-driven NF-kappaB luciferase signal. LMP1-induced NF-kappaB luciferase reporter cells, luminescence. inhibition, % at 12.5 µM. 0.69% of 350,000 active; in the data active means inhibition above about 41%; inconclusive means no clear call, values can overlap the other calls;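 further: 0% = neutral control wells and 100% = reference inhibitor control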
PAX8 reporter: PAX8 transcriptional activity inhibition. RMG-I TPO-luciferase reporter, SteadyGlo, 24 h. inhibition, % at 12.6 µM. 1.2% of 360,000 active. AID 652154;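 active means mean replicate inhibition at least 60% with every replicate also reaching 60%; inconclusive means only one of the two criteria is met; inactive means mean below 60% and not all replicates reaching 60%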;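 further: luciferase light reporting Pax8 driven TPO promoter activity; plate controls were median of neutral control wells for no effect and mitoxantrone controls for full effect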
EWS-Fli inh: EWS/Fli transcriptional activity inhibition; inhibition, % at 12.6 µM; 0.67% of 350,000 active; A673 NR0B1-luciferase reporter, viability-normalised;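 active means mean inhibition of at least 50% after viability correction, with every replicate also passing that limit; inconclusive means mean reaches 50% but only one of two replicates passes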;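 further: firefly luciferase signal divided by Alamar Blue viability fluorescence both relative to DMSO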
Numbers without * were called inactive; ? = inconclusive; · = no result shown; ! = not active in a repeat. Compounds with a hit are over-represented: about 2.2% of the library has one in this group of screens.

SMILES | MITF TRPM1 inh | LGR2 inh | PGC1a acetyl inh | EBV LMP1 NFkB | PAX8 reporter | EWS-Fli inh
Cc1cc(OCCCn2cnc3ccccc3c2=O)ccc1[N+](=O)[O-] | -6 | -4 | · | -1 | 88* | 3
O=C1c2c(O)ccc(O)c2C(=O)c2c(NCCNCCO)ccc(NCCNCCO)c21 | 95* | 102* | 9 | 67* | 106*! | 40
Cc1nc(SCC(=O)Nc2nc3ccccc3s2)c(C#N)c(C)c1C | 96* | 93* | · | 84* | 108* | 87*
O=C(CCl)N1N=C(c2cccs2)CC1c1ccco1 (centres undefined) | 35 | 1 | -39 | -9 | 11 | 71*
COc1ccc(S(=O)(=O)N(C)C[C@H]2Oc3ccc(NS(=O)(=O)c4c(C)noc4C)cc3CC(=O)N([C@H](C)CO)C[C@@H]2C)cc1 | · | -6 | 1 | · | -4 | -2
CS(=O)(=O)c1ncc(Cl)c(C(=O)Nc2ccc(OC(F)F)cc2)n1 | 73* | 4 | · | ? | · | ·
COC(=O)C[C@H]1CC[C@@H]2[C@H](COc3ccc(NC(=O)Nc4ccc(C)cc4)cc3C(=O)N2C)O1 | · | -10 | 2 | · | -22 | -40
O=C(Cc1ccccn1)NCC[C@H]1CC[C@H](NC(=O)CN2CCOCC2)[C@@H](CO)O1 | · | -1 | -6 | · | -4 | 7
C[C@@H]1CCCCO[C@@H](CN(C)S(=O)(=O)c2ccccc2)[C@H](C)CN([C@H](C)CO)C(=O)c2cc(NS(=O)(=O)c3ccc(Cl)cc3)ccc2O1 | · | 23 | -24 | · | 66* | 8
C[C@H]1CCCCO[C@@H](CN(C)S(=O)(=O)c2cccs2)[C@@H](C)CN([C@@H](C)CO)C(=O)c2cc(NC(=O)NC3CCCCC3)ccc2O1 | · | 26 | -8 | · | 97* | 23
C[C@H]1CN([C@@H](C)CO)C(=O)c2cc(NS(=O)(=O)c3ccc(Cl)cc3)ccc2O[C@@H]1CN(C)C(=O)Nc1ccc2c(c1)OCO2 | · | -5 | 8 | · | · | 1
COc1ccc(Br)cc1C(C[N+](=O)[O-])c1c(N)n(C)c(=O)n(C)c1=O (centres undefined) | 80* | · | · | 7 | 4 | 14
Cc1ccc(S(=O)(=O)N(C)C[C@H]2Oc3ccc(NS(=O)(=O)c4cn(C)cn4)cc3C(=O)N([C@H](C)CO)C[C@@H]2C)cc1 | · | 9 | 11 | · | 4 | 6
CC(C)NC(=O)N(C)C[C@H]1Oc2ccc(NS(=O)(=O)c3cccs3)cc2C(=O)N([C@H](C)CO)C[C@H]1C | · | -13 | -2 | · | · | 2
O=C(C[C@@H]1C[C@@H]2c3cc(NS(=O)(=O)c4ccc(F)cc4)ccc3O[C@@H]2[C@@H](CO)O1)NCc1ccc(-c2ccccc2)cc1 | · | · | -9 | · | 87* | 18
O=C(COc1ccccc1C(=O)NCc1ccccc1)Nc1ccccc1 | -2 | -3 | 16 | -5 | -7 | 15
C[C@H]1CCCCO[C@H](CN(C)C(=O)Nc2ccc(C(F)(F)F)cc2)[C@@H](C)CN([C@@H](C)CO)C(=O)c2cc(NC(=O)Nc3ccc(F)cc3)ccc2O1 | · | 19 | 18 | · | 84* | -11
C[C@@H]1CCCCO[C@H](CN(C)C)[C@H](C)CN([C@H](C)CO)C(=O)c2cc(NS(C)(=O)=O)ccc2O1 | · | 12 | 5 | · | -17 | -10
Cc1cnc(NC(=O)c2ccc3c(c2)OCCO3)s1 | 82* | 96* | 2 | 79* | 99* | 77*
N#CC1=C(N)C(C#N)(C#N)C(c2cccnc2)C2CC(c3ccccc3)CC=C12 (centres undefined) | 5 | · | 35 | 55* | · | ·
Cc1ccc(N=Nc2ccc(O)c3ncccc23)cc1 | 87* | · | · | 13 | 9 | 41
CO[C@@H]1CN(C)C(=O)c2ccc(NC(=O)Nc3cccc(Cl)c3)cc2OC[C@H](C)N(C(=O)Nc2c(C)noc2C)C[C@@H]1C | · | -3 | · | · | 1 | 30
CC(C)(C)n1ncc2c(=O)n(Cc3cccc(Cn4cnc5c(cnn5C(C)(C)C)c4=O)c3F)cnc21 | 8 | 2 | · | 18 | 79* | 35
CCCC#Cc1ccc2c(c1)O[C@@H](CN(C)C(C)=O)[C@@H](C)CN([C@@H](C)CO)S2(=O)=O | · | 0 | 0 | · | · | 3
C[C@H]1CN([C@@H](C)CO)S(=O)(=O)c2ccc(-c3cccnc3)cc2O[C@@H]1CN(C)Cc1cncnc1 | · | -6 | 13 | · | · | -9
SMILES | MITF TRPM1 inh | LGR2 inh | PGC1a acetyl inh | EBV LMP1 NFkB | PAX8 reporter | EWS-Fli inh
COc1cc(Cl)c(NS(=O)(=O)c2ccc(-c3ccc(=O)[nH]n3)o2)c(OC)c1 | -4 | 0 | 8 | -4 | -7 | -1
COc1ccc2c3c([nH]c2c1)[C@@H](CO)N(Cc1cccc(F)c1)CC31CCN(CC2CC2)CC1 | · | -13 | -4 | · | · | 0
C[C@@H]1CN([C@@H](C)CO)S(=O)(=O)c2ccc(C#CC3CCCCC3)cc2O[C@H]1CN(C)C | · | 8 | 3 | · | · | 28
O=C(NC1CCCC1)N1CC(=O)N2[C@H](CO)[C@@H](c3ccc(/C=C/c4ccccc4)cc3)[C@H]2C1 | · | 5 | 2 | · | · | -14
COCCNC(=O)c1cc2c(=O)n3cccc(C)c3nc2n1C | -1 | -5 | 4 | -10 | -1 | -2
COc1ccc(N(C(=O)CCl)C(C(=O)NC2CCCCC2)c2cccnc2)cc1 (centres undefined) | 87* | 5 | · | 62* | 113* | ·
C[C@@H]1CCCCO[C@H](CN(C)S(=O)(=O)c2cccs2)[C@H](C)CN([C@@H](C)CO)C(=O)c2cc(NC(=O)CCC(F)(F)F)ccc2O1 | · | -7 | -19 | · | 110* | 2
COc1ccccc1S(=O)(=O)N1CC[C@@H]2[C@H]1c1cc(-c3ccccc3F)ccc1N(C)[C@H]2CO | · | 3 | 6 | · | -10 | -2
N#CC1=C(c2ccccc2)/C(=C/c2ccccc2)OC1=O | 92* | -12 | 12 | 13 | · | ·
COc1ccc(-c2cc(C(=O)Nc3cccc(S(=O)(=O)NCc4ccco4)c3)c3ccccc3n2)cc1OC | 18 | 9 | · | 9 | 70* | 2
NC(=O)c1cccc(-c2cnc(N)c(C(=O)c3cccnc3)n2)c1 | 61* | · | · | 17 | · | ·
C[C@H]1CN([C@@H](C)CO)C(=O)c2cc(NC(=O)C3CC3)ccc2O[C@H]1CN(C)Cc1ccc(-c2ccccc2)cc1 | · | -2 | 0 | · | · | -2
O=C1C=C(Nc2cccnc2)c2ccccc2C1=O | 101* | 7 | · | -36 | 29 | -1
C[C@@H]1CCCCO[C@H](CN(C)S(=O)(=O)c2cccs2)[C@@H](C)CN([C@@H](C)CO)C(=O)c2cc(NS(=O)(=O)c3ccc(Cl)cc3)ccc2O1 | · | 3 | -14 | · | 68* | 6
CCCN1C[C@@H](C)[C@H](OC)CN(C)C(=O)c2cc(NC(=O)c3ccc(F)cc3)ccc2OC[C@H]1C | · | 3 | 16 | · | · | 14
